We go through 41 compounds from PubChem BioAssay AID2650 (Broad Institute, 2010).

A word on the inhibition: it is the relative decrease from the control value, in per cent.

Each structure is given as a SMILES string. In all, about 320,000 compounds went through this assay and about 320 (0.1%) were called active. This is one part of a sample in which actives are shown more often than they occur.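 Rule for the calls: active = more than half of replicates show inhibition above 20%; inconclusive = some but at most half of replicates above 20% inhibition; inactive = no replicate shows inhibition above 20%.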 Non-standard residues stand in square brackets, D forms with d. Residues, ends and D or L forms follow the SMILES beside them. ξ: configuration not given here. ξM = CSCCC(N)C(=O)O

Glycogen synthase kinase-3 alpha (Homo sapiens), sequence (P49840 whole entry, looked up): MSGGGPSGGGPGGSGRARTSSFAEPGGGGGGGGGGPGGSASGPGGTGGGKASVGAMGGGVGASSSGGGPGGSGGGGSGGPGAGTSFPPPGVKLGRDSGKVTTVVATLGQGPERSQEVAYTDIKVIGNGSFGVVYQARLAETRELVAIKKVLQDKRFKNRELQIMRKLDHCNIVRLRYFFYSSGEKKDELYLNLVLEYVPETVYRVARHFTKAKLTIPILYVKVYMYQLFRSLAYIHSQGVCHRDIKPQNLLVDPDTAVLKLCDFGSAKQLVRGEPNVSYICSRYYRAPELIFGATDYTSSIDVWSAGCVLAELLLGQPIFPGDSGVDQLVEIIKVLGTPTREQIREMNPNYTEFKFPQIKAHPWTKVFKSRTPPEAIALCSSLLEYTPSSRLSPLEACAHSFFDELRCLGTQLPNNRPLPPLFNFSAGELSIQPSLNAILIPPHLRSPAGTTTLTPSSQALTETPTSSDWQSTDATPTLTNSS

The assay concerns the target Glycogen synthase kinase-3 alpha (Homo sapiens) (UniProt P49840). Description: blockers of GSK3A enzyme activity – biochemical, luminescence, cell-free homogeneous, HTS, primary screen (AID 2650).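 Note: GST-tagged GSK-3 alpha with peptide substrate and 25 µM ATP; 0% = DMSO neutral wells and 100% = GW8510 positive control wells.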 Particulars: GSK-3 alpha kinase, ADP-Glo luminescence, 60 min; at 10 µM; hits give high values. For orientation: ADP-Glo first removes unused ATP, then detects ADP through luciferase.
Turning to `O=C(OCC1OC(Oc2ccc(O)cc2)C(O)C(O)C1O)c1ccccc1` (stereo unspecified), the inhibition was 19.4% (inactive). The value for `O=C(COC(=O)Cc1ccc(Br)cc1)Nc1ccc(N2CCOCC2)cc1` was -2.2% (inactive); that for `COC(=O)C1=C[C@@H](C(=O)OC)[C@@H]2C3=C(C(=O)[C@]2(C)NC(=O)c2ccccc2)[C@H](C)n2c(=O)n(C)c(=O)n2[C@@H]3C1` was -1.38% (inactive). Take `COC(=O)CNC(=O)C(CCSC)NC(C)=O` (stereo unspecified) (Ac-[ξM]-Gly-OMe): the inhibition was -4.49% (inactive). As for `O=C(CSc1nc2nccnc2c(=O)n1Cc1cccs1)Nc1ccccc1F`, the inhibition is 1.43% (inactive). As for `Nc1nonc1-n1nnc(C(=O)N/N=C\c2ccncc2)c1CN1CCCCC1`, the inhibition was 107% (active). The figure for `CC(C)c1ccc(/C=C2\NC(=O)NC2=O)cc1` is 24.7% (inactive); for `C=CCNC(=O)C1CC=CCC1C(=O)O` (stereo unspecified) it is 3.88% (inactive).

For the compound `CC(=O)N1CC(=O)N(CC(=O)Nc2ccc(Br)cc2)C1=S`, the inhibition is 2.4% (inactive). On to `CCCCOC(=O)Nc1sc2nc(C)cc(C)c2c1-n1cccc1`, for which the inhibition is 3.59% (inactive). The value for `O=C(Nc1cccc(Cl)c1N1CCOCC1)c1ccc2c(c1)OCCO2` was 3.78% (inactive); that for `Cc1ccc(NC(=O)CN(C)C(=O)c2ccc(Cl)c(S(=O)(=O)NCc3ccco3)c2)cc1` was -2.08% (inactive). The figure for `CC1CCCCC1NC(=O)CCS(=O)(=O)c1cccc2nonc12` (stereo unspecified) is -1.36% (inactive). The value for `O=C(Nc1ccc(S(=O)(=O)N2CCCCC2)cc1)C1CC(=O)N(c2ccc(F)cc2)C1` (stereo unspecified) was 0.943% (inactive); that for `COc1ccc(N(C)C(=O)CCS(=O)(=O)c2cccc3nsnc23)cc1` was -0.848% (inactive). For `Cc1ccc(N(Cc2ccccc2O)C(=O)c2ccccc2F)cc1`, the inhibition is 0.374% (inactive). The value for `Cc1ccc(C)c(CN2CCC(CNC(=O)Nc3ccc(C)c(F)c3)CC2)c1` was -0.807% (inactive); that for `CC(C)NC(=O)NNc1c(Cl)cncc1Cl` was 2.22% (inactive).

Consider `CC(C)(C)c1ccc(/C=C/C(=O)NCCCn2ccnc2)cc1`, for which the inhibition is 1.07% (inactive). As for `Cc1ccccc1C(=O)N1CCC(C(=O)Oc2ccc(C#N)cc2)CC1`, the inhibition was 3.01% (inactive).

Take `O=C(CN(C(=O)c1nsc(Cl)c1Cl)c1cccc(F)c1)NC1CCCC1`: the inhibition is -1.81% (inactive). Consider `O=C(Nc1cccc(Cl)c1N1CCOCC1)c1cccnc1`, for which the inhibition is 1.42% (inactive). The value for `O=C(O)C1=CCCN(CCON=C(c2ccccc2)c2ccccc2)C1` was -1.9% (inactive). As to `COc1ccc(NC(=O)c2cc([N+](=O)[O-])ccc2NC(=O)CNC2CCCCC2C)c(OC)c1` (stereo unspecified), the inhibition is -2.82% (inactive). The figure for `CCn1c(SC(C)C(=O)Nc2ccc(N3CCOCC3)cc2)nnc1-c1ccco1` (stereo unspecified) is -7.92% (inactive). The value for `CCn1c(SC)nc(O)c(C(c2ccc(OC)c(O)c2)c2c(O)nc(SC)n(CC)c2=O)c1=O` was -6.95% (inactive); that for `Cc1cc(C)nc(SC2CCCCC2NS(=O)(=O)c2ccc(Cl)cc2)n1` (stereo unspecified) was -2.34% (inactive); that for `O=c1cc(C(F)(F)F)[nH]c(=O)n1C1CCCCC1` was -7.78% (inactive). The value for `Cc1cccc2sc(N(CCCN(C)C)C(=O)CCS(=O)(=O)c3ccccc3)nc12` was 1.84% (inactive); that for `CCCc1nc2oc3c(=O)[nH]cnc3c2c2c1COC(C)(C)C2` was 3.6% (inactive); that for `CCN1CCN(c2c(Cl)cccc2NC(=O)c2ccc(Br)o2)CC1` was 84.2% (active).

Take `O=C(c1ccc(CS(=O)(=O)c2ccccc2)o1)N1CCN(c2ccccc2)CC1`: the inhibition was -1.56% (inactive). The value for `COCCCn1c(Cc2csc(Nc3cccc(Cl)c3)n2)nnc1SCC(=O)OC1CCCCC1` was 1.8% (inactive). With `Cc1cc(C)c(S(=O)(=O)n2cc(C(C)C(N)C(=O)O)c3ccccc32)c(C)c1` (stereo unspecified), the inhibition was -2.93% (inactive). Turning to `Cc1cc(C)n(Cc2cnc(N3CCOCC3)s2)n1`, the inhibition was -2.61% (inactive). On to `CC(C)(C)c1nc(NCC2CCCO2)c2nnn(Cc3ccccc3)c2n1` (stereo unspecified), for which the inhibition was -0.49% (inactive). Take `COc1cc2c(cc1OC)CC1(CCCCC1)N=C2`: the inhibition is 0.717% (inactive).

Turning to `CC(C)c1nnc(NC(=O)COC(=O)/C=C/c2ccc([N+](=O)[O-])cc2)s1`, the inhibition is 0.211% (inactive). Take `O=C(CSc1nc2ccccc2c(=O)n1Cc1ccc(F)cc1)NCC1CCCO1` (stereo unspecified): the inhibition was -2.48% (inactive). The figure for `O=C(NCc1csc(-c2cccs2)n1)C1CC1` is 0.318% (inactive); for `c1ccc2c(NCC3CCCO3)nc(-c3ccncc3)nc2c1` (stereo unspecified) it is 4.61% (inactive).
